# ATXN2 expr inh – Primary qHTS for Inhibitors of ATXN expression | HEK-293 ATXN2-luciferase reporter, luminescence, 24 h | Potency, µM (doses to about 57 µM), usual class: inhibitors | actives 0.72% (n = 360,000) | AID 1745845, 2022; also: nearly all actives have a fitted effect of over 55% in size
#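 ATXN2-luciferase reporter cells (luciferase flanked by upstream and downstream ATXN2 gene portions) were treated 24 h at 37 °C with compounds at up to 57 uM. SteadyGlo luminescence gave expression; GF-AFC fluorescence gave viability.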
# S2 tox – Viability Counterscreen for Primary qHTS for Inhibitors of ATXN expression. S2 cells (HEK-293 line with an ATXN2-luciferase reporter) viability, CellTiter-Fluor protease fluorescence, 24 h. Potency, µM (top dose mostly 56.7 µM), usual class: cytotoxic. actives 0.49% (n = 400,000); also: nearly all actives have a fitted effect of over 40% in size
# TGFb SMAD3 inh – qHTS for Inhibitors of TGF-b; HepG2 CAGA-GFP TGF-b/SMAD3 reporter, GFP fluorescence, 18 h; TGF-beta stimulated, 500 pg/mL final; Potency, µM (titrated, usually from 46.1 µM), actives largely listed as inhibitors; actives 1.2% (n = 410,000); also: nearly all actives have a fitted effect of over 65% in size
#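 Using HEPG2 CAGA-GFP reporter cells at 1000 cells/well, we pinned test compounds, stimulated with recombinant TGF-beta (500 pg/mL final) and measured total well GFP after 18 h.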
# HepG2 viability – qHTS for Inhibitors of TGF-b: Cytotox Counterscreen; Potency, µM (top dose mostly 46.1 µM), most hits filed as cytotoxic; actives 0.76% (n = 410,000); AID 588856, 2011; HepG2 CAGA-GFP viability, ATP luminescence, 18 h
#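 HepG2 CAGA-GFP cells (1000/well, DMEM with 1% FBS) received compound, then TGF-beta at 500 pg/mL final, and were incubated 18 hours at 37 degrees C. Viability was read by CellTiter-Glo luminescence. Media-only wells were set as complete cell-killing and DMSO as no toxicity.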
# Apoferritin bind – qHTS Assay for Identification of Novel General Anesthetics. actives 0.074% (n = 350,000). apoferritin/1-aminoanthracene competitive binding, fluorescence. Potency, µM (top dose mostly 77.5 µM), most hits filed as inhibitors. Ferritin light chain (Equus caballus), P02791; also: nearly all actives have a fitted effect of over 20% in size
# Target sequence (P02791 2-175 limits assumed): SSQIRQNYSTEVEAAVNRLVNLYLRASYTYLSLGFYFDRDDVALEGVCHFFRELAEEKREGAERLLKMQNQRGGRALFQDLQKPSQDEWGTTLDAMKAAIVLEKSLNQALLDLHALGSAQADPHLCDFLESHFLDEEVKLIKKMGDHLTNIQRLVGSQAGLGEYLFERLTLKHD
#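 Horse-spleen apoferritin (10 uM) was mixed with 50% saturated 1-aminoanthracene in PBS, exposed to compounds for 10 min at room temperature, and read for fluorescence (ex 380 nm, em 535 nm). Competitive displacement was fitted with a four-parameter Hill equation.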
# Hits are given with their value; – = inactive; ? = inconclusive; · = no result shown; ! = not confirmed by another sample; [ ] = another dose, or the depositor's remark. Only some compounds are listed: those with a hit (about 2.4% of all), similar ones and a draw of the others. Calls follow the shape of the dose curve; as a rule, active = well fitted curve in the direction sought with a large enough effect; inconclusive = small, poorly fitted or top-dose-only effect, or another doubt; inactive = no such curve, though single readings can be large; an effect the other way counts as inactive or inconclusive.
SMILES,ATXN2 expr inh,S2 tox,TGFb SMAD3 inh,HepG2 viability,Apoferritin bind
COc1cc2c(Nc3ccc(Br)cc3F)ncnc2cc1OCC1CCN(C)CC1,31µM!,–,·,·,·
CCCCN1C(=O)c2[nH]nc(-c3ccccc3O)c2C1c1ccc(OCc2ccccc2)c(OC)c1 (stereo not given),·,·,?,–,–
Cc1nn(CC(=O)NCc2ccco2)c(=O)c2nn(-c3ccccc3)c(C)c12,–,–,–,–,–
COc1cccc(CNC(=O)c2c(OC)cc(=O)n3c2CCN(C(=O)C2=C(C)OCCO2)CC3)c1,·,–,·,·,·
O=C(/C=C/c1ccc(Br)cc1)c1ccc(NC2=NCCCS2)cc1,?,32µM,?,–,–
Cc1c(C2(O)CCCCC2)[nH]c2cc(C(F)(F)F)ccc12,?,·,?,–,·
CSc1ccc(-c2nc3cnccn3c2Nc2ccc3c(c2)OCO3)cc1,–,–,5µM,–,–
COc1ccc(OC)c(NC(=O)c2cccc(N3C(=O)C4C5C=CC(C6CC56)C4C3=O)c2)c1 (stereo not given),·,14µM,?,–,–
O=C(c1ccc2c(c1)CCN2S(=O)(=O)c1ccccc1)N1CCN(c2cccc(Cl)c2)CC1,–,–,–,–,–
CN(C)CCNC(=O)c1cccc2nc3cccc(F)c3nc12,8.9µM,?,?,–,·
CCN1CCCC1CN (stereo not given),–,–,·,·,·
C=CC1=C(C(=O)O)N2C(=O)[C@@H](NC(=O)C(=NO)c3csc(N)n3)[C@H]2SC1,–,·,·,·,·
CCCCNC(=O)C(c1ccc(OCC(=O)OC)c(C(=O)OC)c1)N(CCc1c[nH]c2ccccc12)C(=O)CCCCCN1C(=O)NC(c2ccc(-c3ccccc3)cc2)C(C(=O)OCc2ccccc2)=C1C (stereo not given),·,·,·,·,–
COc1ccc(NC(=O)COc2ccccc2C(=O)Nc2ccccc2)cc1,·,·,–,–,·
CN(C)S(=O)(=O)c1cccc(-c2nn(-c3ccccc3)cc2/C=C2\SC(=S)NC2=O)c1,–,–,13µM,–,–
C#CCOCCOCCOCCNc1nc(N2CCN(C(=O)CCCCCCCCCCNC(=O)[C@H](CO)n3cc(CCCSC)nn3)CC2)nc(N2CCN(C(=O)CCCCCCCCCCNC(=O)[C@H](CCCN=C(N)N)n3cc(C[C@@H](C)CC)nn3)CC2)n1,11.2µM,11.2µM,?,10µM,·
COc1ccc(/C=C/c2ccccn2)cc1,·,·,?,–,·
C[C@H](CO)N1C[C@H](C)[C@@H](CN(C)Cc2ccc(-c3ccccc3)cc2)Oc2c(NS(=O)(=O)c3cn(C)cn3)cccc2C1=O,–,–,3.2µM,–,·
CN(c1ccc(F)cc1)S(=O)(=O)N1CCCC(C(=O)NCc2cccc(Br)c2)C1 (stereo not given),·,·,8.9µM,–,–
Oc1ccc(C[C@H]2CN([C@@H](Cc3cccc(O)c3)CN3CCC[C@@H]3CN3C(=S)NC[C@@H]3Cc3ccccc3)C(=S)N2CC2CCCCC2)cc1,15.8µM,12.6µM,5.01µM,–,·
CCCOc1ccc(C(=O)NNC(=S)NC(=O)CC)cc1,28.2µM,·,–,–,–
O=C(CCc1ccccc1)c1ccc2c(c1)OCCCO2,–,–,?,–,?
CC(=O)N[C@@H](CCC(N)=O)C(=O)O,–,–,·,·,·
CCCCCCCCSC1=CC(=O)C(OC)=C(OC)C1=O,·,?,10µM,7.1µM,·
Cn1c(=O)oc2cc(S(=O)(=O)Nc3ccc(F)cc3)ccc21,–,–,–,3.98µM,–
SMILES,ATXN2 expr inh,S2 tox,TGFb SMAD3 inh,HepG2 viability,Apoferritin bind
O=C(c1cnsn1)N1CCOc2ccc(CN3CCOCC3)cc2C1,·,–,·,·,·
CCS(=O)(=O)N1CCc2cc(C(=O)N3CCN(c4cccc(C(F)(F)F)c4)CC3)ccc21,?,?,11µM,–,?
COc1cc(/C=C/C(=O)N2CCN(C(=O)/C=C/c3cc(OC)c(OC)c(OC)c3)CC2)cc(OC)c1OC,–,–,–,–,–
CCN(CC)S(=O)(=O)c1ccc2c(c1)N(CC(=O)N1CCN(c3cc(Cl)ccc3C)CC1)C(=O)CO2,–,–,–,–,–
Cn1ccsc1=NC(=O)c1ccc([N+](=O)[O-])o1,–,–,28µM,–,–
CC(C)C[C@H]1CN([C@@H](Cc2ccc(O)cc2)CN2CCC[C@@H]2CN2C(=S)NC[C@@H]2Cc2ccccc2)C(=S)N1CC1CCCCC1,–,?,11.2µM,–,·
COc1ccc(Cl)cc1S(=O)(=O)Nc1ccc2c(c1)n(C)c(=O)n2C,–,–,–,20µM!,–
C=CC[C@@H](CC(=O)N(CCO)Cc1ccccc1)C(=O)N[C@@H](COC(=O)[C@@H](CC=C)Cc1ccc(F)cc1)Cc1ccccc1,?,?,–,–,·
COc1cccc(CNCCSc2nnnn2C)c1OCc1ccc(Cl)cc1,?,–,18µM,–,–
CSc1nc2c(c(=O)[nH]c(=O)n2C)n1C/C=C(\C)Cl,–,–,–,–,–
O=C(O)Cn1c(=O)n(Cc2ccc(Br)cc2F)c(=O)c2ccc(Cl)cc21,–,–,·,·,·
COc1cc2ncnc(Nc3cccc(Cl)c3)c2cc1OC,–,·,?,–,–
COc1cccc(C(=O)NNC(=O)Cc2ccc(Cl)cc2)c1,–,–,–,–,–
CCc1cccc(NC(=O)COC(=O)c2ccccc2OCc2ccccc2Br)c1,·,·,?,–,·
CCN(CC)S(=O)(=O)c1ccc2c(c1)N(CC(=O)NCCCN1CCN(c3cc(Cl)ccc3C)CC1)C(=O)CO2,?,·,?,12.6µM,?
O=C(COCCOCCOCC(=O)Nc1c(I)cc(I)c(C(=O)O)c1I)Nc1c(I)cc(I)c(C(=O)O)c1I,–,–,·,·,·
Cc1sc2ccccc2[n+]1CCCCBr,·,·,?,–,·
COc1ccc(C(=O)C=CNNC(=O)c2ccc(Cl)cc2)cc1,?,?,13µM,–,?
Cc1ccc(Cc2c(-c3ccc(C)cc3)nc3cc(C)ccn23)cc1,?,32µM,?,–,·
COc1ccc(C(C[N+](=O)[O-])c2c(-c3ccccc3)cc3ccccn23)c(OC)c1 (stereo not given),–,–,10µM,11µM,–
Cc1noc2ncnc(Sc3c(Cl)cccc3Cl)c12,–,–,?,11.2µM,?
C(=C\c1ccnc2ccccc12)/c1ccc(N(Cc2ccccc2)Cc2ccccc2)cc1,·,·,–,–,·
Cc1ccc2nc(N(CCCN(C)C)C(=O)c3cc(-c4cccs4)nc4ccccc34)sc2c1,?,32µM,16µM,11µM,?
CN1Cc2cc(C(=O)N3CCC(C4CCNCC4)CC3)ccc2N[C@@H](CC(=O)O)C1=O,–,–,·,·,·
Cc1ccn2c(Cc3ccccc3)c(-c3ccc(Br)cc3)nc2c1,–,14µM,–,–,·
O=C(Cc1ccccc1)N/N=C/c1cc(Br)cc(Cl)c1O,–[11.3 µM],·,–,–,–
CC(C)(C)C(=O)C(Cl)C(=O)Nc1ccccc1 (stereo not given),·,–,?,8.9µM,?
CC(=O)c1cccc(NC(=O)c2cccc(N3C(=O)c4ccccc4C3=O)c2)c1,–,–,–,2.8µM,–
COC(=O)c1cnc(Nc2nc(C(N)c3ccccc3Cl)cs2)nc1C(F)(F)F (stereo not given),?,25µM,18µM,–,·
O=C(CCN1CCN(c2ccccc2)CC1)N/N=C/c1ccccc1O,26.7µM,–,?,–,–

# Assay outcomes as filed in PubChem BioAssay.
